The record followed here is PubChem BioAssay (EPA / NIEHS).

Activity calls are given as the source filed them. Rule for the calls: active = hit-call score of the fitted dose curve at least 0.9, where 1 is the maximum; inactive = score below 0.9.

This assay can be described thus: ATG_TA_CIS: Attagene CIS-FACTORIAL HepG2 Assay for human TA Basal Promoter (AID 2282964). As to conditions: HepG2 Attagene CIS-factorial TA basal promoter reporter; actives raise or lower the signal. Here is the method: ATG_CIS is a cell-based, multiplexed-readout assay that uses HepG2, a human liver cell line, with measurements taken at 24 hours after chemical dosing in a 24-well plate.ATG_TA_CIS is one of 52 assay component(s) measured or calculated from the ATG_CIS assay. It is designed to make measurements of mRNA induction, a form of inducible reporter, as detected with fluorescence intensity signals by Reverse transcription polymerase chain reaction (RT-PCR) and Capillary electrophoresis technology.Data from the assay component ATG_TA_CIS was analyzed into 1 assay endpoint. This assay endpoint, ATG_TA_CIS, was analyzed with bidirectional fitting relative to DMSO as the negative control and baseline of activity. Using a type of inducible reporter, measures of mRNA for gain or loss-of-signal activity can be used to understand the background control at the transcription factor-level as they relate to the gene . Furthermore, this assay endpoint can be referred to as a secondary readout, because this assay has produced multiple assay endpoints where this one serves a background control function. To generalize the intended target to other relatable targets, this assay endpoint is annotated to the background measurement intended target family, where the subfamily is internal marker.
Human liver HepG2 cells are transiently transfected with multiple reporter transcription units (MRTUs) in 6-well plates using FuGene 6 reagent (Roche; 3 ml FuGene/1 mg DNA). The MRTU constructs are regulated by a cis-regulating element (promoter). […] A major difference between the CIS and TRANS system is that in CIS activities of endogenous TFs are measured, whereas the TRANS assay evaluates changes in activities of exogenous, chimeric NR-Gal4 proteins. […] At the end of 24 hour incubation, total RNA was isolated using TriZol reagent (Invitrogen). The isolated RNA is then reverse-transcribed using oligo(dT) primer and Mo-MLV reverse transcriptase (Invitrogen) with DNAse I (Ambion) treatment for 30 min. The one-tenth of the produced cDNA was amplified by PCR using Taq DNA polymerase (Invitrogen) and two reporter sequence-specific primers. The PCR products were fluorescently labeled by primer extension with 6-arboxyfluorescein (6-FAM) 5'-labeled reporter sequence-specific primer (2 min at 95 C, 20 s at 68 C and 10 min at 72 C) and these products were digested with 5U of HpaI (New England Biolabs) for 2h at 37 C. The fragments were purified using Qiaquick PCR columns (Qiagen), analyzed on an ABI 3130xL genetic analyzer (Applied Biosystems) with peak positions identified by using a set of X-rhodamine (ROX)-labeled MapMarker1000 molecular weight standards (BioVentures). The raw capillary electrophoresis data was processed using Attagraph software (Attagene).
As for `CC(C)(c1ccccc1)c1ccc(Nc2ccc(C(C)(C)c3ccccc3)cc2)cc1`, the compound was classed as inactive.

Regarding `O=S(=O)(O)c1ccc(Nc2nc(Nc3ccc(C=Cc4ccc(Nc5nc(Nc6ccc(S(=O)(=O)O)cc6)nc(N(CCO)CCO)n5)cc4S(=O)(=O)O)c(S(=O)(=O)O)c3)nc(N(CCO)CCO)n2)cc1`, the compound was classed as inactive.

In the case of `Cc1cc(C)n(CO)n1`, the result was inactive.

Turning to `Cc1ccc2c(c1)CCCN2`, the compound was classed as inactive.

By AC50 is commonly meant the concentration at which the activity in the assay is half-maximal. Consider `O=C(C=Cc1ccccc1)OCCc1ccccc1`, for which the AC50 is 53.9 µM (active).

Consider `CC1(C)[C@@H]2CC[C@@]1(C)C(=O)C2`, for which the compound was classed as inactive.

On to `CC/C=C\C/C=C\C/C=C\CCCCCCCC(=O)OC`, for which the compound was called inactive.

As for `CCN1CN(CC)CN(CC)C1`, the result was inactive.

Consider `O=C1CCCN1C1CCCCC1`, for which the outcome was inactive.

Regarding `CCCCCCCCCCCCc1ccc(O)cc1`, the outcome was inactive.

With `CCCCCC(=O)OCC`, the compound was called inactive.

In the case of `[Cl][Eu]([Cl])[Cl]`, the outcome was inactive.

For the compound `O=C1CCCCCCCCCCC1`, the outcome was inactive.

`CCCc1ccc(O)c(OC)c1`: the call was inactive.

For the compound `Nc1nc(N)nc(-c2ccccc2)n1`, the result was inactive.

In the case of `C=CC(C)(CCC=C(C)C)OC(=O)C=Cc1ccccc1` (stereo not given), the outcome was inactive.

Regarding `Clc1cccnc1`, the outcome was inactive.

Turning to `CC1=NN(c2ccc(S(=O)(=O)O)cc2)C(=O)C1N=Nc1ccccc1` (stereo not given), the call was inactive.

Turning to `c1ccc(-c2nc3ccccc3[nH]2)cc1`, the compound was classed as inactive.

Take `CC(C)C(=O)OCCc1ccccc1`: the compound was called inactive.

`O=S(=O)(O)c1ccc(N=Nc2c(O)ccc3ccccc23)cc1`: the call was inactive.

Turning to `Cc1c[nH]c(=O)[nH]c1=O`, the outcome was inactive.

`O=C1CCCCC1C1CCCCC1` (stereo not given): the compound was called inactive.

On to `CC1OC(=O)C(C)OC1=O` (stereo not given), for which the outcome was inactive.

As to `CC(C)c1ccc(O)c(C(C)C)c1`, the result was inactive.

As to `Nc1cccc(N)n1`, the outcome was inactive.

As for `CCOC(=O)c1ccccc1C`, the compound was classed as inactive.

Consider `N=C1C=CC(=C(c2ccc(N)cc2)c2ccc(N)cc2)C=C1`, for which the AC50 was 81.3 µM (active).

For the compound `CCCCC(=O)O`, the result was inactive.

As for `CCCCCCCCCCCC(=O)OCC`, the call was inactive.

As to `CCOC(=O)C1=NN(c2ccc(Cl)cc2Cl)C(C)(C(=O)OCC)C1` (stereo not given), the compound was called inactive.

Regarding `COC(C=C(C)CCC=C(C)C)OC`, the outcome was inactive.

Consider `CC(C)c1cc(C(C)C)cc(C(C)C)c1`, for which the compound was called inactive.

In the case of `CC=C(C)C(C)=O`, the outcome was inactive.

`CC(C)(C)C1CCC(=O)CC1`: the AC50 is 152 µM (active).

With `COc1cc(C)ccc1O`, the compound was called inactive.

For `Cc1c(C(=O)c2c[nH]n(C)c2=O)ccc(S(C)(=O)=O)c1C1=NOCC1`, the outcome was inactive.

As for `C[N+](C)(C)CCCNS(=O)(=O)C(F)(F)C(F)(F)C(F)(F)C(F)(F)C(F)(F)C(F)(F)C(F)(F)C(F)(F)F`, the result was inactive.

As to `CC(=O)/C=C/C1C(C)=CCCC1(C)C` (stereo not given), the compound was called inactive.

With `CCCCOCCOC(=O)COc1ccc(Cl)cc1Cl`, the result was inactive.
